Records with an inconclusive call do not appear. Where a call stands in place of a potency, no number is given. Calls of active or inactive are those of the source. Calls follow the shape of the dose curve; as a rule, active = well fitted inhibition curve with a large enough effect; inconclusive = small, poorly fitted or top-dose-only effect, or effect the other way; inactive = flat fitted curve, though single readings scatter.
Potency is read from the fitted curve at half-maximal effect.

Ubiquitin carboxyl-terminal hydrolase 2 (Homo sapiens), sequence (O75604 whole entry, looked up): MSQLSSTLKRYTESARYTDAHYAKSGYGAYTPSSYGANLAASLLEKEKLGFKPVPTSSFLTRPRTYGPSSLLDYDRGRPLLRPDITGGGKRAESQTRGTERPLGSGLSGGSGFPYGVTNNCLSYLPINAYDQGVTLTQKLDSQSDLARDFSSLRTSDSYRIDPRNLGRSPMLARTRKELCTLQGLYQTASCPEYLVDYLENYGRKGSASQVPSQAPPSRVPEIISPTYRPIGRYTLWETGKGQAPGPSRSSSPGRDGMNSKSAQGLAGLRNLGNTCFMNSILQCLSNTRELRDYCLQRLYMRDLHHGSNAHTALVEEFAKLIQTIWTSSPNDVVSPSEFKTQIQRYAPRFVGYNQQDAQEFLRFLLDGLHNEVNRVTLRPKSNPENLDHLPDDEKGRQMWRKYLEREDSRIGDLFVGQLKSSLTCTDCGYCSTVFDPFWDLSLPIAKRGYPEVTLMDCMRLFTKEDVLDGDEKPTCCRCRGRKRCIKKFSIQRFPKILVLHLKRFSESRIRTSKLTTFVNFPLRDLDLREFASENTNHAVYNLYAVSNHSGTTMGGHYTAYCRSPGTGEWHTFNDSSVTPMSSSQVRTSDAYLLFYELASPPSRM

The target of this experiment is Ubiquitin carboxyl-terminal hydrolase 2 (Homo sapiens) (UniProt O75604). The experiment is described as follows: Ub-rhodamine 110 based assay for inhibitors Ubiquitin-specific Protease USP2a. Also: nearly all actives have a fitted effect of over 50% in size. Conditions: USP2a Ub-rhodamine110 cleavage, fluorescence; series mostly up to 38.3 µM. Summed up:
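Kinetic fluorescence (485/531 nm) read each minute over 7 min after adding Ub-Rhod110 (150 nM final) to USP2a (5 nM final). The enzyme had 30 min RT exposure to compounds beforehand in Tris pH 8.0 buffer with CaCl2, CHAPS and beta-ME.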
For `CC(C)N(C(=O)c1sc2cc([N+](=O)[O-])ccc2c1Cl)C(C)C`, the Potency entry is “inactive”.

For `O=[N+]([O-])c1ccc2nc(C(O)C(O)c3nc4ccc([N+](=O)[O-])cc4[nH]3)[nH]c2c1` (centres undefined), the Potency was 11.2 µM (active). As to `O=C(N/N=C/c1cc(Cl)c(O)c(Cl)c1)c1cc2c(ccc3ccccc32)o1`, the Potency was 11.2 µM (active).

For the molecule `COc1ccc(OCC(=O)NCCNC(=O)c2cccnc2)cc1`, the Potency entry was “inactive”. Take `O=C(/C=N/O)NCc1cccnc1`: the Potency result is “inactive”. Take `Cc1cc(N=Nc2ccc(C)c(N=Nc3cc(C)c(N)cc3N)c2)c(N)cc1N`: the Potency result was “inactive”. On to `CN(C)CCCN1C(=O)C(=O)/C(=C(/O)c2ccncc2)C1c1cccnc1` (centres undefined), for which the Potency result was “inactive”. The same measure for `CN(C)c1cccc(C(=O)NNC(=O)C23CC4CC(CC(C4)C2)C3)c1`: “inactive”; for `COC(=O)N/N=C\c1cc(Br)ccc1OCc1ccccc1`: “inactive”. For `CNc1nc(OCCNC(=O)Nc2ccccc2)nc(N2CCOCC2)n1`, the Potency result is “inactive”. The same measure for `O=[N+]([O-])/C(C(Cl)=C(Cl)Cl)=C(\Sc1ccccc1)N1CCCCC1`: “inactive”; for `COc1ccc(/C=C2/SC(=S)N(c3ccc(S(=O)(=O)Nc4nccs4)cc3)C2=O)cc1`: 3.16 µM (active); for `COc1ccc(-c2csc(N3CCN(C(=O)c4ccco4)CC3)n2)cc1`: “inactive”. The same measure for `Cc1ccc(S(=O)(=O)N2[C@@H](c3ccc(C(C)(C)C)cc3)C(C(=O)O)=CC[C@H]2c2ccc(C(C)C)cc2)cc1`: 3.98 µM (active); for `CCOC(=O)C(=O)Nc1nc(-c2ccc3c(c2)CCN3C(=O)C2CC2)c(C)s1`: “inactive”; for `Cc1cc(=O)n2[nH]c(-c3sccc3-n3c(C)ccc3C)cc2n1`: 10 µM (active). Consider `CC(C)c1ccc2c(c1)c(SC(C)(C)C)c(CC(C)(C)C(=O)O)n2Cc1ccc(Cl)cc1`, for which the Potency is 7.08 µM (active).

Take `CCC1=[N+](CC(=O)c2ccc(Br)cc2)CCn2c(C)ccc21`: the Potency result was “inactive”.

As for `Cc1ccc(NC(=O)CSc2nnc(COc3ccc(C#N)cc3)n2-c2ccccc2)cc1C`, the Potency entry is “inactive”.

Turning to `COc1ccc(NC(=O)CSc2ncccc2C(=O)OC(C)C)cc1OC`, the Potency result is “inactive”. `Cn1ccc(=Nc2ccc(NC(=O)c3ccc(N=c4ccn(C)c5ccc([N+](=O)[O-])cc45)cc3)cc2)cc1`: the Potency result is “inactive”. `CCc1c(O)nc(SCC(=O)Nc2ccccc2OC)[nH]c1=O`: the Potency result was “inactive”. As for `O=C(COC(=O)c1ccc(NS(=O)(=O)c2cccs2)cc1)Nc1nc2c(F)c(F)c(F)cc2s1`, the Potency is 3.55 µM (active). Consider `COc1ccc(C(=O)N/C(=C\c2cccs2)C(=O)N2CCN(C)CC2)cc1OC`, for which the Potency result is “inactive”. With `COc1ccc2[nH]c(=O)c(CN(Cc3ccco3)Cc3nnnn3Cc3ccccc3)cc2c1` the entry was “inactive”; with `Cc1ccc(C(=O)Nc2nnc(CC(=O)N/N=C/c3ccc(O)c(O)c3)s2)cc1`, 4.47 µM (active). In the case of `CC(C)C(C(=O)O)N1C(=O)/C(=C/C=C/c2ccco2)SC1=S` (centres undefined), the Potency is 5.01 µM (active). Consider `CCCOc1ccc(/C=C2\SC(=S)N(CC3CCCO3)C2=O)cc1` (centres undefined), for which the Potency entry is “inactive”.

On to `Nc1c(C(=O)Nc2ccc3c(c2)OCCO3)nnn1CCc1ccccc1`, for which the Potency result is “inactive”.

As for `CC(C)C(=O)Nc1ccc(C(=O)N2CCCCCC2)cc1`, the Potency entry is “inactive”. Regarding `O=S(=O)(c1ccccc1)N(CC1CO1)c1cc(Cl)ccc1Cl` (centres undefined), the Potency entry was “inactive”. With `CCCOc1ccc(-c2nc(C#N)c(N3CCN(CC)CC3)o2)cc1` the entry was “inactive”; with `C=CC[C@H](CC(=O)N[C@H](CO)Cc1ccccc1)C(=O)N[C@@H](COC(=O)[C@@H](CC=C)CC(=O)OC(C)(C)C)Cc1c[nH]c2ccccc12`, “inactive”. The same measure for `O=C(COC(=O)c1c2c(nc3ccccc13)/C(=C/c1ccco1)CC2)NC1CCCC1`: 3.55 µM (active); for `COc1ccc(NC(=S)NC(=O)/C=C/c2ccco2)cc1`: “inactive”. With `Oc1ccccc1/C=N/Nc1ncc(Br)cn1` the entry was “inactive”.

Consider `Nc1c(C(=O)Nc2ccc(Cl)cc2)oc2ccccc12`, for which the Potency entry was “inactive”.

For `CCOC(=O)N1CCN(C(=O)c2cc3c(ccc4ccccc43)oc2=O)CC1`, the Potency result is “inactive”. As to `N#Cc1c(NC(=O)CSc2ncnc3sccc23)oc(-c2ccco2)c1-c1ccco1`, the Potency was 3.98 µM (active).

The values are drawn from PubChem BioAssay AID493170 (National Center for Advancing Translational Sciences (NCATS), 2011).
